# Reference: PubChem BioAssay (Tox21)
# Where “and” joins values, the source holds several entries; their conditions need not be identical. Identical values can stand only once. Results filed as inconclusive are left out. Some compounds were tested as several samples or in several runs, with calls that do not always agree. Calls of active or inactive are those of the source. Calls follow the shape of the full dose curve.
# Target: Acetylcholinesterase (Homo sapiens) (UniProt P22303)
# Assay: Acetylcholinesterase (AChE) small molecule antagonists: colormetric cell-based qHTS assay (AID 1347395); also: nearly all actives have a fitted effect of over 30% in size
# Conditions: SH-SY5Y cells AChE activity, colorimetric (Ellman); series mostly up to 115 µM; activity, negative = inhibition: at the top concentration
# Outline: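 Cells (SH-SY5Y, 2,000 per well) are seeded and left overnight at 37 C. Compound is added for 30 min, then DTNB and acetylthiocholine for a further 90 min at 37 C before absorbance-based thiocholine detection.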
# % is scaled to controls: 0 for no effect and ±100 for the full control effect; potency is read from the fitted curve at half-maximal effect.
# Chain of Acetylcholinesterase (Homo sapiens) (P22303 whole entry, looked up): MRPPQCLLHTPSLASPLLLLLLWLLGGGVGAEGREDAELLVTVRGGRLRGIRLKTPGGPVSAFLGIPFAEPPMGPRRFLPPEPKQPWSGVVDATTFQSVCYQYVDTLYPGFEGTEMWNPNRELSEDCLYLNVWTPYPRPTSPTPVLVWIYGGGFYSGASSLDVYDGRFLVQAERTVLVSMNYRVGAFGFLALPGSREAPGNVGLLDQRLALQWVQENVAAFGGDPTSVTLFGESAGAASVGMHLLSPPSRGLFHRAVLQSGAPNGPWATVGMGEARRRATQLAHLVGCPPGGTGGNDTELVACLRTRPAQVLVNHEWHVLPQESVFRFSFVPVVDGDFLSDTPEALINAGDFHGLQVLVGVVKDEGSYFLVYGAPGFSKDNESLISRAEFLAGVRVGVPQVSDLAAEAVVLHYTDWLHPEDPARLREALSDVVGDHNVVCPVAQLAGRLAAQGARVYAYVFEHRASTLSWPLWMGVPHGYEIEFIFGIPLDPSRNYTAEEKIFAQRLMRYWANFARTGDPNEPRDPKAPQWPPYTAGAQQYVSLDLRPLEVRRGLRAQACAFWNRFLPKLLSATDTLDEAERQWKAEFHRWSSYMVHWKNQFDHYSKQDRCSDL
Compound,Potency,"activity, negative = inhibition"
OCCO,inactive,–
CC(C)(CC(=O)O)C(=O)O,–,-0.716% (inactive)
CCCCCCCCOC(=O)c1ccc(O)cc1,inactive,–
Oc1cn2c(n1)Nc1ccc(Cl)c(Cl)c1C2,–,-9.64% [at 23.6 µM] (inactive)
O=[N+]([O-])c1ccc(F)cc1F,–,2.36% (inactive)
[O-]/[N+](=N\O)c1ccccc1,inactive,–
C/C=C\C/C=C/CCCCCCCCOC(C)=O,–,-8.67% (inactive)
NC(=O)CCCCC1CCSS1 (stereo not given),–,2.36% [at 52.9 µM] (inactive)
Nc1nc(Cl)nc2c1ncn2[C@H]1C[C@H](O)[C@@H](CO)O1,–,1.46% (inactive)
IC(I)I,inactive,–
FC(F)(F)c1ccccc1-n1ccnc1,–,1.02% [at 52.9 µM] (inactive)
CCCCNC(=O)NCCCC,–,0.105% (inactive)
CCc1nnc(NS(=O)(=O)c2ccc(N)cc2)s1,–,3.71% [at 52.9 µM] (inactive)
Nc1cc(Cl)c(-c2cc(Cl)c(N)cc2Cl)cc1Cl,inactive,–
CC(O)CNCC(C)O (stereo not given),inactive,–
NC(N)=NCCN1CCCCCCC1,–,6.69% [at 0.435 µM] (inactive)
CCCCCCCCCCCCC,–,-1.41% (inactive)
NC(=O)N1c2ccccc2C=Cc2ccccc21,35.4 µM (active) and inactive,–
CCCCC(CC)COC(=O)c1ccccc1 (stereo not given),–,-2.34% (inactive)
CC(=O)N1C[C@H](O)C[C@H]1C(=O)O,–,1.85% [at 52.9 µM] (inactive)

Compound,Potency,"activity, negative = inhibition"
C1CN(SSN2CCOCC2)CCO1,–,-3.09% (inactive)
NC(=NCCCCCCN=C(N)/N=C(\N)Nc1ccc(Cl)cc1)/N=C(\N)Nc1ccc(Cl)cc1,56.1 µM (active) and 62.9 µM (active) and inactive,–
CC(C)CC(=O)CC(C)CC(C)C (stereo not given),inactive,–
CCC(C)c1cc(C(C)(C)C)c(O)c(C(C)(C)C)c1 (stereo not given),–,-2.24% (inactive)
O=C(OCC1CO1)C1CCCCC1C(=O)OCC1CO1 (stereo not given),–,1.59% (inactive)
NCCCN(CCO)CCO,–,-9.98% (inactive)
Cc1cc(O)c2c(c1)C(=O)c1cccc(O)c1C2=O,–,-5.54% [at 52.9 µM] (inactive)
CC/C(C)=N/O,inactive,–
CCCCCCCCNC(C)C(O)c1ccc(SC(C)C)cc1 (stereo not given),–,-4.67% [at 52.9 µM] (inactive)
O=S(=O)(Oc1ccc(Cl)cc1Cl)c1ccccc1,inactive,–
c1cc[c]([Bi]([c]2ccccc2)[c]2ccccc2)cc1,–,-1.58% (inactive)
CCC1OCC(COc2ccc(Oc3ccccc3)cc2)O1 (stereo not given),–,2.86% (inactive)
O=C1c2cccc(O)c2C(=O)c2c(O)cc(CO)cc21,–,-8.18% (inactive)
O=c1oc2c(O)c(O)cc3c(=O)oc4c(O)c(O)cc1c4c23,–,-4.32% [at 23.6 µM] (inactive)
CC(C)Cc1ccccc1,inactive,–
CC1=CC(O)CC(C)(C)C1 (stereo not given),–,-4.42% (inactive)
NC[C@H]1O[C@H](O[C@H]2[C@H](O)[C@@H](O[C@H]3O[C@H](CO)[C@@H](O)[C@H](N)[C@H]3O)[C@H](N)C[C@@H]2N)[C@H](N)[C@@H](O)[C@@H]1O,–,1.64% [at 23.6 µM] (inactive)
CCCCN(CCCC)c1ccc(C(=O)c2ccccc2C(=O)O)c(O)c1,–,0.205% (inactive)
CN(C)C(=O)CNC(=O)Cc1ccccc1,–,0.0033% [at 52.9 µM] (inactive)
C=C(C)C(=O)OCCC[Si](OC)(OC)OC,inactive,–

# Target: Acetylcholinesterase (Homo sapiens) (UniProt P22303)
# Assay: Acetylcholinesterase (AChE) small molecule antagonists: fluorescence cell-based qHTS assay (AID 1347398); also: nearly all actives have a fitted effect of over 50% in size
# Conditions: SH-SY5Y cells; Potency: AChE activity; outcome: AChE activity; series mostly up to 115 µM; activity change, negative = inhibition: at the top concentration
# Outline: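 Read-out is Thiolite Green fluorescence at Ex/Em = 490/520 nm, formed by reaction with thiocholine released when cellular AChE in SH-SY5Y cells hydrolyzes acetylthiocholine. Compounds were preincubated 30 min at 37 C before substrate.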
Compound,Potency,"activity change, negative = inhibition"
OCCO,inactive,–
CC(C)(CC(=O)O)C(=O)O,–,4.62% (inactive)
CCCCCCCCOC(=O)c1ccc(O)cc1,inactive,–
Oc1cn2c(n1)Nc1ccc(Cl)c(Cl)c1C2,–,-3.43% [at 23.8 µM] (inactive)
O=[N+]([O-])c1ccc(F)cc1F,–,3.42% (inactive)
[O-]/[N+](=N\O)c1ccccc1,inactive,–
C/C=C\C/C=C/CCCCCCCCOC(C)=O,–,-21.5% (inactive)
NC(=O)CCCCC1CCSS1 (stereo not given),–,0% [at 53.7 µM] (inactive)
Nc1nc(Cl)nc2c1ncn2[C@H]1C[C@H](O)[C@@H](CO)O1,–,6.82% (inactive)
IC(I)I,inactive,–
FC(F)(F)c1ccccc1-n1ccnc1,–,1.32% [at 53.7 µM] (inactive)
CCCCNC(=O)NCCCC,–,-4.73% (inactive)
CCc1nnc(NS(=O)(=O)c2ccc(N)cc2)s1,–,28.1% [at 53.7 µM] (inactive)
Nc1cc(Cl)c(-c2cc(Cl)c(N)cc2Cl)cc1Cl,inactive,–
CC(O)CNCC(C)O (stereo not given),inactive,–
NC(N)=NCCN1CCCCCCC1,–,3.67% [at 0.439 µM] (inactive)
CCCCCCCCCCCCC,–,1.37% (inactive)
NC(=O)N1c2ccccc2C=Cc2ccccc21,inactive,–
CCCCC(CC)COC(=O)c1ccccc1 (stereo not given),–,-1.2% (inactive)
CC(=O)N1C[C@H](O)C[C@H]1C(=O)O,–,-1.26% [at 53.7 µM] (inactive)

Compound,Potency,"activity change, negative = inhibition"
C1CN(SSN2CCOCC2)CCO1,inactive,–
NC(=NCCCCCCN=C(N)/N=C(\N)Nc1ccc(Cl)cc1)/N=C(\N)Nc1ccc(Cl)cc1,11.1 µM (active) and 17.7 µM (active) and 16.2 µM (active),–
CC(C)CC(=O)CC(C)CC(C)C (stereo not given),inactive,–
CCC(C)c1cc(C(C)(C)C)c(O)c(C(C)(C)C)c1 (stereo not given),–,-0.659% (inactive)
O=C(OCC1CO1)C1CCCCC1C(=O)OCC1CO1 (stereo not given),–,-1.71% (inactive)
NCCCN(CCO)CCO,–,-15.8% (inactive)
Cc1cc(O)c2c(c1)C(=O)c1cccc(O)c1C2=O,–,-7.44% [at 53.7 µM] (inactive)
CC/C(C)=N/O,inactive,–
CCCCCCCCNC(C)C(O)c1ccc(SC(C)C)cc1 (stereo not given),–,-13.4% [at 53.7 µM] (inactive)
O=S(=O)(Oc1ccc(Cl)cc1Cl)c1ccccc1,inactive,–
c1cc[c]([Bi]([c]2ccccc2)[c]2ccccc2)cc1,–,8.34% (inactive)
CCC1OCC(COc2ccc(Oc3ccccc3)cc2)O1 (stereo not given),–,-2.43% (inactive)
O=C1c2cccc(O)c2C(=O)c2c(O)cc(CO)cc21,–,-16.9% (inactive)
O=c1oc2c(O)c(O)cc3c(=O)oc4c(O)c(O)cc1c4c23,–,4.39% [at 23.8 µM] (inactive)
CC(C)Cc1ccccc1,inactive,–
CC1=CC(O)CC(C)(C)C1 (stereo not given),–,7.95% (inactive)
NC[C@H]1O[C@H](O[C@H]2[C@H](O)[C@@H](O[C@H]3O[C@H](CO)[C@@H](O)[C@H](N)[C@H]3O)[C@H](N)C[C@@H]2N)[C@H](N)[C@@H](O)[C@@H]1O,–,4.18% [at 23.8 µM] (inactive)
CCCCN(CCCC)c1ccc(C(=O)c2ccccc2C(=O)O)c(O)c1,–,-14.2% (inactive)
CN(C)C(=O)CNC(=O)Cc1ccccc1,–,6.18% [at 53.7 µM] (inactive)
C=C(C)C(=O)OCCC[Si](OC)(OC)OC,inactive,–
